# Compound activity: PubChem, National Center for Advancing Translational Sciences (NCATS)
# Rows were chosen to be rich in hits. Some 21% of all compounds tested hit in one or more screens of this group.
# FBPA Giardia inh: Giardia lamblia aldolase inhibition; purified Giardia FBPA; actives 0.71% (n = 290,000); Potency, µM (titrated, usually from 59.6 µM), inactives show at the top dose activity, negative = inhibition, hits mostly inhibitors; A8B2U2; AID 2451; also: potency is read from the fitted curve at half-maximal effect; % is scaled to controls: 0 for no effect and ±100 for the full control effect; nearly all actives have a fitted effect of over 55% in size
# Target sequence (A8B2U2 whole entry, looked up): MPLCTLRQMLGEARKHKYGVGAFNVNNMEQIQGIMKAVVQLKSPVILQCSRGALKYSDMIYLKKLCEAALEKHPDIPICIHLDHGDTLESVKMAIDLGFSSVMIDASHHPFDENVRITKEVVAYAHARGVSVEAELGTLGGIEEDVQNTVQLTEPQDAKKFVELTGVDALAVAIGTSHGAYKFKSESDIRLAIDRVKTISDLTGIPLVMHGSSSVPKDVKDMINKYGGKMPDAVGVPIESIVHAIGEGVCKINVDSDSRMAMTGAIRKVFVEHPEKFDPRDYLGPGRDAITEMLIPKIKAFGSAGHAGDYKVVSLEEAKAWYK
#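 40 nM FBPA preincubated 10 min at RT with compound (up to 57.5 uM final), then substrate plus GAPDH/TPI/NAD/arsenate coupling and diaphorase/resazurin added. Fluorescence read after 20 min at RT, 525/598 nm.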
# Pf growth 96h: inhibits malaria parasite growth, 96 h. Potency, µM (doses to about 28.7 µM), for the others: at the top dose activity change, negative = inhibition, hits mostly inhibitors. AID 504834. actives 6.9% (n = 320,000). P. falciparum luciferase reporter growth, 96 h; also: potency is read from the fitted curve at half-maximal effect; % is scaled to controls: 0 for no effect and ±100 for the full control effect
#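 Luminescence readout: decreased luciferase signal marks inhibited growth of reporter-expressing P. falciparum in infected red cells (2% hematocrit, 0.05% parasitemia final), exposed to compound two generations (96 h, 37 C, 5% CO2).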
# NS1 inh: blocks influenza NS1 protein function. Potency, µM (highest dose often 46.1 µM), for the others: at the top dose activity, positive = more growth. actives 0.4% (n = 270,000). AID 2326; calls by dose curve; also: potency is read from the fitted curve at half-maximal effect; actives are rising curves; nearly all actives have a fitted effect of over 50% in size
#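 Read-out: OD600 growth recovery of NS1-expressing budding yeast. Cells grown overnight at 30C in -URA glucose medium, washed, resuspended and diluted 1:100 in 2% galactose assay medium, pH 6.0. Same strain lacking NS1 served as positive control.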
# Pf growth 48h: inhibits P. falciparum growth in the first generation, 48 h. AID 504832. Potency, µM (titrated, usually from 28.7 µM), inactives show top-dose activity change, negative = inhibition, most hits filed as inhibitors. actives 5.9% (n = 310,000). P. falciparum luciferase growth in erythrocytes, 48 h; also: potency is read from the fitted curve at half-maximal effect; % is scaled to controls: 0 for no effect and ±100 for the full control effect
#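 Growth was read as firefly luciferase luminescence after a 48 h, 37 C, 5% CO2 exposure of compounds to reporter-bearing P. falciparum cultures (0.1% parasitemia, 2% hematocrit final) in Albumax-supplemented RPMI 1640.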
# Shiga inhibitor: Shiga toxin inhibition. Vero cells, Shiga toxin protein synthesis inhibition reporter. inhibition, % at 38.7 µM. actives 9.2% (n = 290,000). AID 2315; in the data active = inhibition mostly above about 28%, no sharp cut-off; inactive = mostly below about 43%; also: 0% is about no effect
# Cycloheximide cs: counter-screen hit for Shiga toxin inhibitors, cycloheximide; cell reporter, cycloheximide protein synthesis inhibition counterscreen; max response, %; actives 12% (n = 300,000); AID 2314; in the data active = max response mostly above about 13%, no sharp cut-off; inactive = mostly below about 14%; also: read at 38.3 µM for the half of the compounds with a filed dose; 0% is about no effect
# Starred values were filed as active, the others as inactive; i = inactive; ? = inconclusive; / = not tested or not shown; + = active, no number; [ ] = remark or other dose. Unless noted, calls follow the shape of the dose curve; as a rule, active = well fitted curve in the direction sought with a large enough effect; inconclusive = small, poorly fitted or top-dose-only effect, or another doubt; inactive = no such curve, though single readings can be large; an effect the other way counts as inactive or inconclusive.
SMILES,FBPA Giardia inh,Pf growth 96h,NS1 inh,Pf growth 48h,Shiga inhibitor,Cycloheximide cs
O=C(CCC(=O)c1cccs1)Nc1nnc(C2CC2)s1,0.7%,/,0.8%,-12.0%,4.1,17.0*
Cc1csc(NC(=O)NCC2CCCC(CNC(=O)Nc3nc(C)cs3)C2)n1 (stereo not drawn),1.3%,?,7.5%,11.7µM*,42.6*,30.4*
CC(C)(C)N(Cc1ccccc1)C(=O)COC(=O)CCN1C(=O)C2CC=CCC2C1=O (stereo not drawn),/,2.2%,/,-25.1%,/,/
COC(=O)N/N=C\c1ccc(OC(=O)c2ccco2)cc1,0.2%,?,/,3.3%,11.9,6.5
CC(=O)c1ccc(NS(=O)(=O)Cc2ccccc2)cc1,13.1%,?,0.8%,23.5%,-12.9,-3.1
C=CCN1c2ccccc2[C@]23C[C@@H](C(=O)OC)N(S(=O)(=O)c4ccc(Br)cc4)C2=NC(C(=O)OC)=C(C(=O)OC)[C@H]13,6.0%[12.9 µM],/,/,/,/,/
CC1=C(CC(=O)c2ccccc2)C(=O)c2ccccc2C1=O,-28.1%,0.828µM*,-14.5%,0.738µM*,87.3*,36.1*
CN(C(=O)c1ccc2c(c1)OCO2)C1(C(=O)NC2CCCC2)CCCCC1,3.0%,-11.1%,3.0%,-13.4%,6.6,-3.4
CCCOP(=O)(c1ccc(N(C)C)cc1)C(O)c1ccc(Cl)cc1Cl (stereo not drawn),-8.0%,13.1µM*,9.2%,7.38µM*,-0.9,-3.4
Cc1ccc(S(=O)(=O)C2(C(=O)Nc3ccc(C(C)C)cc3)CC2)cc1,-8.2%,-36.8%,/,29.0%,82.7*,49.7*
CCN1C(=O)[C@H]2[C@H]3[C@H](O)[C@H](O)C/C(=N/OCC(C)C)[C@H]3CC[C@@H]2C1=O,-0.7%[12.9 µM],/,/,/,/,/
O=C(NC(=S)Nc1ccc(CN2CCOCC2)cc1)c1cc2ccccc2o1,-6.7%,-7.3%[5.75 µM],6.2%,14.3%,20.5,5.7
CC(=O)NC(Cc1cccc(F)c1)C(=O)NC1CCN(c2nnnn2-c2ccccc2)CC1 (stereo not drawn),1.5%,?,2.9%,-9.7%,24.1,-2.4
O=C(NC1CCCCC1)c1ccc2c(c1)OCCO2,-1.0%,?,7.5%,172.0%,41.9*,21.5*
CCCCc1cc(=O)oc2cc(C)c(CN3CCCC3)c(O)c12,-20.3%,104.7%,-3.5%,4.15µM*,16.6,-2.1
COc1cccc(/C=C/C(=O)Nc2ccc3[nH]c(=O)[nH]c3c2)c1,-16.5%,7.6%,5.6%,4.8%,0.4,-2.6
Cc1csc(NC(=O)c2ccc3nc[nH]c3c2)n1,/,395.6%,2.4%,169.2%,48.6,52.3*
c1ccc2c(c1)nnn1c3ccccc3nc21,3.4%,41.8%,-103.3%,189.0%,79.7*,34.4*
COCCn1c(C(=O)N2CCCC2)cc2c1C[C@H]1CN(C(=O)c3ccccc3)[C@@](Cc3ccc(F)cc3)(C(=O)OC)[C@@H]21,-2.5%,4.65µM*,-28.1%,1.65µM*,-16.4,-5.3
CCN1CCN(c2cc(C(C)C)nc3c(-c4ccccc4)c(C)nn23)CC1,-4.5%,14.7µM*,-3.2%,?,-5.6,-0.5
Fc1ccc(-c2cc(-c3cccs3)cc(-c3ccccc3)n2)cc1,1.5%,?,5.6%,?,23.7,-2.2
CCOc1ccccc1NC(=O)CSc1nnc(CCC(=O)Nc2ccccc2F)n1C,/,-11.1%,-8.0%,-19.7%,-30.0,3.7
NC(=O)c1cc2c(s1)-c1cc(Cl)ccc1SC2,2.5%,61.6%,-12.1%,38.8%,50.7,20.0*
NC(=O)c1cc(-c2ccccc2)sc1NC(=O)CN1CCCCC1,-4.2%,?,-11.6%,-2.2%,35.7,11.5*
CC(C)CNC(=O)COC(=O)c1n[nH]c2ccccc12,3.2%,21.1%,-5.6%,0.0%,21.6,9.5
SMILES,FBPA Giardia inh,Pf growth 96h,NS1 inh,Pf growth 48h,Shiga inhibitor,Cycloheximide cs
COc1ccc(N(CC(=O)N2CCN(c3cccc(C)c3C)CC2)S(=O)(=O)c2c(C)noc2C)cc1,/,13.1µM*,12.4%,8.28µM*,-1.4,-2.9
CN1c2ccccc2C2(C)CCCC3=Cc4cccc([N+](=O)[O-])c4OC312 (stereo not drawn),0.1%,?,-8.8%,?,-5.9,-1.3
Nc1nonc1C(=O)N/N=C/c1cccc([N+](=O)[O-])c1,-1.2%,20.8%,-10.6%,-9.2%,+,27.4*
Fc1ccc(-c2cnc(-c3cccs3)o2)cc1,-2.6%,0.0%,4.9%,328.9%,134.5*,42.0*
Oc1ccc(N=Nc2ccc3c(c2)OCCO3)c2cccnc12,-5.4%,?,/,1.04µM*,135.1*,44.0*
O=C(Nc1ncc(Cc2ccccc2Cl)s1)C1CCCO1 (stereo not drawn),-2.6%,?,-1.4%,408.1%,48.8*,54.4*
COc1ccc(-c2cc(=NCCC(=O)O)c3cc(C)ccc3o2)cc1,7.9%,?,/,i,147.8*,35.9*
Cc1cc(C(C)c2ccccc2)c(O)c(CN2CCOCC2)c1C (stereo not drawn),-11.8%,7.7%,-41.0%,1.85µM*,17.8,9.5
O=C(CN1C(=O)CCSc2ccc(S(=O)(=O)N3CCCC3)cc21)NCc1ccccc1Cl,/,?,7.7%,-13.0%,-4.8,-2.2
O=C(CSc1nnc(COc2ccc(Cl)cc2Cl)o1)Nc1ccccn1,/,8.0%,-67.4%,31.9%,60.2*,28.4*
COC(=O)[C@@]1(Cc2ccc(OC)cc2)[C@H]2c3cc(C(=O)N4CCCC4)n(Cc4ccc(S(C)(=O)=O)cc4)c3C[C@H]2CN1C(=O)c1ccccc1,-7.7%,/,/,/,/,/
Brc1ccc(CSc2nnc(-c3ccccn3)n2Cc2ccco2)cc1,-1.2%,3.7µM*,-64.6%,?,11.0,-3.4
N#C/C(=C(\O)C(=O)O)c1ccc(-c2cccc3ccccc23)cc1,/,/,-7.2%,/,/,/
O=C1CNC(=S)N1c1nc(-c2ccccc2)cs1,-3.5%,67.9%,0.0%,71.8%,38.8*,22.7*
S=C(c1ccc2c(c1)OCO2)N1CCOCC1,-6.0%,-7.3%,-24.5%,?,-5.3,-1.6
CCOc1ccccc1-c1nnc2n1N=C(c1cc(OC)cc(OC)c1)CS2,-1.2%,/,/,/,-6.0,11.8
O=C(Nc1ccc2c(c1)C(=O)OC2)c1ccc(F)cc1F,1.7%,97.3%,-5.4%,56.2%,34.9*,26.5*
COc1ccc(CCC(=O)NC2CCC(C)CC2)cc1 (stereo not drawn),-2.4%,26.9%,-3.7%,21.6%,-5.2,-5.0
CC1(C)Oc2cc3c(cc2O1)OC(C)(C)O3,-0.8%[12.9 µM],/,/,/,/,/
C/C(COc1ccccc1)=N\NC(=O)c1nnn(-c2nonc2N)c1CSc1ccccc1,-9.0%,1.6%,16.4%,12.1%,-3.8,-1.7
Cc1cc(NC(=O)CSCc2ccccc2)no1,-0.9%,4.3%,/,8.2%[5.75 µM],-3.6,1.1
Fc1ccc(-c2nc(-c3cccs3)no2)cc1,4.1%,123.7%,-6.7%,157.2%,127.0*,44.4*
N#C/C(=C/C=C/c1ccccc1)C(=O)Nc1ccccc1,11.9%,?,17.5%,3.29µM*,23.5,5.6
COc1ccccc1OCc1ccc(C(=O)N/N=C/c2ccco2)cc1,4.4%,?,24.3%,?,-2.4,-2.1
Cc1cc(C)n2c(SCC(=O)Nc3ccccc3C#N)nnc2n1,/,?,/,-22.4%,/,/
O=C(CNC(=O)c1ccc2c(c1)OCCO2)N/N=C/c1ccc(O)cc1O,-20.8%,?,1.2%,-5.0%,-14.2,-7.4
O=[N+]([O-])c1ccc(-c2nnc(CNC3CCCC3)o2)cc1,-6.6%,5.0%,/,19.2%,19.7,12.5
O=C(COC(=O)Cc1cccc(C(F)(F)F)c1)Nc1ccc2[nH]c(=O)[nH]c2c1,/,19.7%,/,11.2%,/,/
COc1ccccc1NS(=O)(=O)c1cc(C(=O)NCC(C)(C)N2CCOCC2)ccc1C,/,-3.0%,/,-23.2%,/,/
